# Hits are enriched below; roughly 10% of the tested compounds scored in any of these assays.
# GPT2 inh = inhibitors of human GPT2 alanine aminotransferase. Q8TD30. Recombinant GPT2, coupled pyruvate oxidase/HRP Amplex Red fluorescence. Potency, µM (series often up to 57.7 µM), usual class: inhibitors. 100,000 compounds, 0.25% hits. AID 1671188; note: nearly all actives have a fitted effect of over 60% in size
#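 Recombinant GPT2 (10ng/uL) with 250uM a-KG and 2mM L-alanine, 30 min at room temperature, in HEPES pH 7.5 buffer. Pyruvate detected by pyruvate oxidase/HRP/Amplex Red fluorescence after 30 min in the dark; AOA (50uM) as positive control.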
# 3T3 cytotox = kills NIH 3T3 cells; Potency, µM (doses to about 96.7 µM), usual class: inhibitors; 94,000 compounds, 4.3% hits; AID 1345082; NIH 3T3 viability, CellTiter-Glo ATP luminescence, 48-72 h; note: nearly all actives have a fitted effect of over 55% in size
#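 Mouse fibroblast NIH 3T3 cells, 400 per well, received compound via pintool and were incubated for 48 or 72 hr prior to CellTiter-Glo ATP luminescence measurement.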
# Luciferase inh = inhibitors of firefly (Photinus pyralis) luciferase | P08659 | purified P. pyralis luciferase, luminescence, biochemical | Potency, µM (top dose mostly 115 µM), hits mostly inhibitors | 76,000 compounds, 2.5% hits; note: nearly all actives have a fitted effect of over 65% in size
#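 Cell-free enzyme assay, 10nM P. pyralis luciferase, luciferin and ATP each at 10uM. Inhibition profiled over a 6-point titration, read as luminescence.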
# HEK cytotox = kills HEK 293 cells; HEK 293 viability, ATP luminescence (CellTiter-Glo), 48-72 h; Potency, µM (series often up to 115 µM), hits mostly inhibitors; 94,000 compounds, 6.6% hits; AID 1345083; note: nearly all actives have a fitted effect of over 60% in size
#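 Cells seeded first (HEK 293, 250 cells/well), then compound added by pintool. Incubation ran 48 or 72 hr at 37 degree Celsius. CellTiter-Glo was added and luminescence imaged after 10 min at room temperature.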
# hNpr1 antagonist = antagonists of human natriuretic peptide receptor Npr1; 76,000 compounds, 1.6% hits; AID 1347048; P16066; Potency, µM (titrated, usually from 46.3 µM), actives largely listed as inhibitors; HEK293 hNpr1 GloSensor cGMP, ANP-stimulated luminescence; calls by dose curve; note: nearly all actives have a fitted effect of over 60% in size
# Target sequence (P16066 whole entry, looked up): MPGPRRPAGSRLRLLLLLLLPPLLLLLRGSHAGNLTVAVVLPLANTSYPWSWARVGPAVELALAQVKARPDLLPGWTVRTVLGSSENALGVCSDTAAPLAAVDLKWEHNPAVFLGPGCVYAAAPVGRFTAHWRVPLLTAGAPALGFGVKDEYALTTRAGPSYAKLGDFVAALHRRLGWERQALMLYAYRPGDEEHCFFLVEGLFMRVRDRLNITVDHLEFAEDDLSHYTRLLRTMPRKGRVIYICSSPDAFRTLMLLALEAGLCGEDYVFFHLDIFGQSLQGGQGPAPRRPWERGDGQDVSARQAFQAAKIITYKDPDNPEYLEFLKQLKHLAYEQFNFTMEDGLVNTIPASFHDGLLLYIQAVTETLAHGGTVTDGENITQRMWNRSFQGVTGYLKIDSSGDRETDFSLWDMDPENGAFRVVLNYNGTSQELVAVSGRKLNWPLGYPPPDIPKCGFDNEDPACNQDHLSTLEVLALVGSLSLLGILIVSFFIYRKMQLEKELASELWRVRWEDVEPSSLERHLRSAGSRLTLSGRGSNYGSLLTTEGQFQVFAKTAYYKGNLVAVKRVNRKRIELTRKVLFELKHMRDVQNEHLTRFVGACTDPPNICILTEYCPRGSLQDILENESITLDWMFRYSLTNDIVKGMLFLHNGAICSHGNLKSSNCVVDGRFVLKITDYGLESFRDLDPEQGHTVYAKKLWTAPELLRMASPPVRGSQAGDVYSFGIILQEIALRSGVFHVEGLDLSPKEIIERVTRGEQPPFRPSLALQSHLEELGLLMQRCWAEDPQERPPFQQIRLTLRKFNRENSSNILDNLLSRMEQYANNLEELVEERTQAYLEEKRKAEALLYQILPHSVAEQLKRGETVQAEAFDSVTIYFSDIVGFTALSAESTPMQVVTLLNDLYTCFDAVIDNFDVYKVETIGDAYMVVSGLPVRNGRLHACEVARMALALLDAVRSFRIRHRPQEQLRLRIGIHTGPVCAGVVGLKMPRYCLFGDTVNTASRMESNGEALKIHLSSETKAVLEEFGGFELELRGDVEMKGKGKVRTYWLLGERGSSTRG
#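 Compound pre-incubated 30 min at room temperature on GloSensor-loaded HEK293 cells stably carrying hNpr1 and the pGS-40F cGMP biosensor. Stimulation uses hNppA at 0.1 nM final; luminescence is taken at baseline and 20 min post-agonist.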
# Numbers stand for hits; - = inactive; ? = inconclusive; . = no result shown; ! = repeats disagree. Unless noted, calls come from the whole dose curve; as a rule, active = well fitted curve in the direction sought with a large enough effect; inconclusive = small, poorly fitted or top-dose-only effect, or another doubt; inactive = no such curve, though single readings can be large; an effect the other way counts as inactive or inconclusive.
SMILES,GPT2 inh,3T3 cytotox,Luciferase inh,HEK cytotox,hNpr1 antagonist
CN1CC2(CCN(C3CCN(Cc4ccccc4)CC3)CC2)CC1C(=O)N1CCOCC1 (centres undefined),-,?,-,?,-
CC(C)OC(=O)N1CCC(COc2ccc3c(cnn3CCC(=O)O)c2)CC1,-,28µM,?,-,-
CC(=O)N1CCC(N2CC[C@@H](CO)N(C)c3nc(C)ccc3C2)CC1,-,45µM,-,79µM,-
NCc1cccc(-c2ccc(OC(F)(F)F)cc2)c1,-,32µM,.,40µM,.
O=C(Cn1ccn2nc3c(c2c1=O)CCCC3)Nc1ccccc1,-,-,-,?,-
COc1ccc(-c2cc(N3CCCC(NC(=O)c4cc5ccccc5[nH]4)C3)n[nH]2)cc1 (centres undefined),?,?,8.9µM,?,-
O=C(Cn1nc2c(cc1=O)CCCC2)NCCn1ccc2ccc(F)cc21,-,-,-,-,-
Cc1ccc2nc([C@H]3CCN(Cc4ccccn4)C3)[nH]c2c1,?,?,39.8µM,50.1µM,-
COc1ccc(N2C(=O)CSC23CCN(C(=O)Nc2ccc([N+](=O)[O-])cc2)CC3)cc1,-,?,-,25.1µM,-
CCOc1ccc(CC(=O)NCCn2ccn3nc(-c4cccc(OC)c4)cc3c2=O)cc1,-,?,?,?,-
COc1ccc(-c2onc(C)c2C(=O)NCc2cccc(OC)c2)cc1,-,-,-,?,-
COCCO[C@H]1C(=O)N(C2CCN(C(=O)c3cccn3C)CC2)[C@H]1c1ccncc1,-,-,?,-,-
COc1ccc(C(=O)N[C@H]2CO[C@H]3[C@@H]2OC[C@@H]3n2nnnc2Oc2ccc3c(c2)OCO3)cc1,-,-,-,?,?
CC(C)Nc1ccc(-c2ccc(S(=O)(=O)NC(C)(C)C)cc2)nn1,-,-,-,?,-
COc1cccc(NC(=O)[C@@H]2C[C@@H](c3ccc(F)cc3)N(CCOc3ccccc3)C2)c1,-,?,-,40µM,?
O=C(CNC(=O)c1cccc(-c2ccc(C(F)(F)F)cc2)c1)NCc1cccs1,-,?,.,40µM,.
CNC(=O)c1cc(-c2ccc(C(F)(F)F)cc2)nc2c1cnn2C,.,?,.,-,.
CN(Cc1ccccc1)C(=O)[C@@H]1C[C@@H](c2ccc(F)cc2)N([S+](=O)([O-])c2ccccc2)C1,-,?,-,?,-
Cc1ccc(NC(=O)N2CCc3c(c4ccccc4n3C)C2)cc1C,-,?,?,45µM,-
O=C1C[C@@H]2CCN(C(=O)Nc3ccc(OC(F)(F)F)cc3)C[C@@H]2CCN1CCN1CCNC1=O,-,-,-,-,-
COCC1CN(C2CCC2)CC12CCN(C(=O)Cc1ccccc1F)CC2 (centres undefined),-,?,-,50µM,-
NC[C@@H]1O[C@H](c2ccccc2)Cc2c1ccc(O)c2O,20µM,.,.,.,.
COc1ccc(-c2cc(N3CCCC(NC(=O)c4cccc(N(C)C)c4)C3)n[nH]2)cc1 (centres undefined),?,?,16µM,?,-
Cn1ncc2c(C(=O)NCc3ccccc3)cc(-c3cccnc3)nc21,-,?,.,39.8µM,.
CN1c2cc(C(=O)NCc3cccs3)ccc2C(=O)N2CCCCC21 (centres undefined),-,-,25µM,?,-
SMILES,GPT2 inh,3T3 cytotox,Luciferase inh,HEK cytotox,hNpr1 antagonist
COc1cccc(NC(=O)c2ccc3c(c2)NC(C)(COc2cccnc2)CO3)c1 (centres undefined),-,?,?,50µM,22µM
O=C(c1ccc(F)cc1F)N1CCC(Cc2nc(-c3cnccn3)no2)CC1,-,-,-,-,-
Cc1nc(CN2C[C@H](C(=O)Nc3cccc(F)c3)C[C@@H]2c2ccc(F)cc2)cs1,?,40µM,-,40µM,-
COc1ccc(-c2cc(N3CCN(C(=O)c4ccc(Cl)cc4OC)CC3)n[nH]2)cc1,-,?,-,?,?
C[C@](Cc1ccc(O)c(O)c1)(NN)C(=O)O,-,.,.,.,.
Cc1noc2c(NC3CCC(O)CC3)cc(-c3ccc(F)cc3)nc12 (centres undefined),-,22µM,-,?,-
COC(=O)[C@@H]1Cc2c([nH]c3ccccc23)[C@H]2C[C@H](NCCN3CCOCC3)C[C@@H](c3ccc(F)cc3)N21,-,25.1µM,-,20µM,-
Cn1ncc2c(C(=O)NCc3ccc4c(c3)OCO4)cc(-c3ccccc3C(F)(F)F)nc21,.,?,.,35µM,.
Cc1nc(C2CC2)ncc1C(=O)N1CC[C@](C)(O)[C@@H](O)C1,-,-,-,-,-
Cc1cc(OCCN(C)C)c(C)c2c1CC[C@@H]([C@H](C)C(=O)NCc1cccs1)C2,-,63µM,-,56µM,-
COc1ccc(CN2CCOC[C@H](Oc3cccc(C)n3)C2)cc1,-,-,-,-,-
Cc1ccccc1-c1nccc2c(=O)cc(-c3ccncc3)oc12,-,?,-,100µM,-
COc1cccc2c1C(=O)c1c(O)c3c(c(O)c1C2=O)C[C@@](O)(C(=O)CO)C[C@@H]3O[C@H]1C[C@H](N)[C@H](OC2CCCCO2)[C@H](C)O1 (some centres undefined),3.1µM,.,.,.,.
OCc1ccc(-c2ccc3nnc(-c4ccccn4)n3n2)cc1,-,89.1µM,-,-,-
O=C(CCC[C@H]1NC[C@@H]2C[C@H]1CN(Cc1ccccc1)C2)Nc1ccc2c(c1)OCCO2,-,-,44.7µM,-,-
CC(=O)Nc1ccc(CN2CCN3C(=O)N(Cc4ccc(C)cc4)C[C@H]3C2)cc1,-,-,-,79µM,-
